Source: PubChem (National Center for Advancing Translational Sciences (NCATS))
Rab9 prom act: activates the Rab9 promoter; Huh7 Rab9 promoter-luciferase reporter, luminescence, 24 h; Potency, µM (top dose mostly 9.22 µM), hits mostly activators; 2.8% of 320,000 active; AID 485297; also: nearly all actives have a fitted effect of over 60% in size
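Luminescence from Amplite-detected luciferase (10 minutes, ambient) reports Rab9 promoter activation. Before that, stable Rab9-luciferase Huh7 cells (1500/well, reduced-serum OP-MEM I plus 10% FBS) were exposed to compound for 24 hours at 37C.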
FLuc modulator: firefly luciferase modulation, counter-screen for miR-21 project; purified FLuc, Km substrates, luminescence inhibition; Potency, µM (titrated, usually from 57.5 µM), usual class: inhibitors; 6.9% of 360,000 active; also: nearly all actives have a fitted effect of over 55% in size
Target sequence (P08659 whole entry, looked up): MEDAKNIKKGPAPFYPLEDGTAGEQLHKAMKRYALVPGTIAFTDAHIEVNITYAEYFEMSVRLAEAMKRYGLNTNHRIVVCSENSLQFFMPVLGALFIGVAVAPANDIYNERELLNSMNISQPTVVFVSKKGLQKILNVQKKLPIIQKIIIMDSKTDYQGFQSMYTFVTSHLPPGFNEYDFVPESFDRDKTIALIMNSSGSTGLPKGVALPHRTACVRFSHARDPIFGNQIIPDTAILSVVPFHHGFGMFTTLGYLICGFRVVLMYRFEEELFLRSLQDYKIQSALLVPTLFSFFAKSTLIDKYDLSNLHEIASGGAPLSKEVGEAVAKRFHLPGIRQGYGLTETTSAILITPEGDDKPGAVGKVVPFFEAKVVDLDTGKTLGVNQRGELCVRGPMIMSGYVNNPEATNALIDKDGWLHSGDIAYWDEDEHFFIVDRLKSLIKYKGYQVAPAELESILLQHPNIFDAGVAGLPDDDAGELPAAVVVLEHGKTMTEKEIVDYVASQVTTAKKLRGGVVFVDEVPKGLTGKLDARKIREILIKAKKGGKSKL
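Purified P. pyralis luciferase (10nM final) with 10uM D-luciferin and 10uM ATP (Km levels) in 50mM Tris acetate pH 7.5, 10mM Mg acetate, 0.01% Tween-20, 0.05% BSA; qHTS 6-point titration, ~60 µM downward; luminescence read.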
KinaseGlo FLuc: blocks Kinase-Glo luciferase, a counter-screen artifact. Kinase-Glo luciferase, ATP luminescence, 8 min. AID 1379. Q27757. Potency, µM (doses to about 38.3 µM), actives largely listed as inhibitors. 0.28% of 200,000 active; also: nearly all actives have a fitted effect of over 60% in size
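Light output from Kinase-Glo luciferase with luciferin and 10 uM ATP in 50 mM imidazole pH 7.2, KCl, MgCl2, Tween 20, BSA; compound pin-delivered, 8-min ambient incubation, then luminescence read.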
ELG1 genotox: induces genotoxicity in HEK293T cells with luciferase-tagged ELG1 | HEK293T ELG1-luciferase reporter, luminescence, 16 h | Potency, µM (series often up to 46 µM), actives largely listed as activators | 1.3% of 330,000 active; also: nearly all actives have a fitted effect of over 60% in size
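ELG1-luciferase HEK293T cells, 2,000/well; compound pinned in; 16 hr, 37 °C, 5% CO2; ONE-Glo, 30 min RT; luminescence on CCD imager.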
NPC1 promoter act: activators of NPC1 promoter. 2.4% of 320,000 active. AID 485313. Huh7 NPC1 promoter luciferase reporter, 24 h. Potency, µM (highest dose often 9.22 µM), usual class: activators; also: nearly all actives have a fitted effect of over 60% in size
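Cells: Huh7 expressing luciferase under the NPC1 promoter, 1500/well. Seeded 2 h, compound added, incubated 24 h at 37 °C. Luciferase reagent, 10 min ambient, then luminescence.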
SMN2 splice enh: SMN2 splice variant enhancement. Potency, µM (titrated, usually from 46.1 µM), usual class: activators. HEK293 SMN2-luciferase splicing reporter, luminescence, 30-36 h. 2.8% of 210,000 active; also: nearly all actives have a fitted effect of over 55% in size
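qHTS luciferase splicing reporter: luminescence rises when SMN2 exon 7 is included in transfected HEK293 cells. Compound exposure lasted 30-36 h at 37C, with 4.5 mM final sodium butyrate as control, followed by a ONE-Glo read.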
A number is an active result; 0 = inactive; ? = inconclusive; - = not tested or not shown; [ ] = remark or other dose. Rows were chosen to be rich in hits. Some 7.3% of all compounds tested hit in one or more screens of this group. Calls follow the shape of the dose curve; as a rule, active = well fitted curve in the direction sought with a large enough effect; inconclusive = small, poorly fitted or top-dose-only effect, or another doubt; inactive = no such curve, though single readings can be large; an effect the other way counts as inactive or inconclusive.

SMILES | Rab9 prom act | FLuc modulator | KinaseGlo FLuc | ELG1 genotox | NPC1 promoter act | SMN2 splice enh
Cc1cccc(N2CCN(C(=O)CCc3c(C)nc4ncnn4c3C)CC2)c1C | - | 0 | - | - | - | 0
Cc1nc2nc(NC(=O)CC(C)C)[nH]n2c(=O)c1Cc1ccccc1 | - | 0 | - | - | - | 0
O=C(Nc1ccc(N2CCCC2)cc1)c1cc2ccccc2o1 | 2µM | 3.01µM | - | ? | 3.55µM | -
CCOc1ccc(-n2ccnc2SCC(=O)Nc2cccc3ccccc23)cc1 | - | 0 | - | - | - | -
COc1ccc(-c2nc3c4ccccc4n(CC(=O)N4CCN(c5ccccc5F)CC4)c(=O)n3n2)cc1 | - | 0 | - | - | - | -
O=C(NCCc1ccc(O)cc1)c1ccc(Cl)cc1 | ? | 12µM | 0 | ? | ? | 32µM
COCCn1c(C)cc(C(=O)CSc2nc3ccccc3c(=O)n2Cc2ccco2)c1C | 1.3µM | 1.7µM | 0 | ? | 3.2µM | 7.1µM
Cc1ccc(C(=O)O/N=C(\N)c2cccc([N+](=O)[O-])c2)cc1 | 3.55µM | 0.19µM | 0 | ? | 3.55µM | 0
O=C(c1cnc(N2CCOCC2)c2ccccc12)N1CCN(c2ccccc2)CC1 | - | 0 | - | - | - | -
Cc1ccnc(NC(=O)c2cc3cc(F)ccc3s2)c1 | 1.4µM | 2.7µM | - | ? | 2.2µM | -
O=C(OCC(=O)c1ccccc1Br)c1ccncc1 | 0 | 11µM | 0 | 0 | 0 | 0
O=C(NCC1CCCO1)C(c1ccncc1)N(Cc1cccs1)C(=O)CN1C(=O)c2ccccc2S1(=O)=O (configuration not stated) | 0 | 13µM | 0 | 0 | 0 | -
COC(=O)C1=C(C(=O)OC)[C@@H]2N(C)c3ccccc3[C@@]23C[C@@H](C(=O)OC)N(S(=O)(=O)c2ccc(C(F)(F)F)cc2)C3=N1 | - | - | 0[7.66 µM] | - | - | 0[9.22 µM]
COC(=O)c1cc2c(=O)c3ccccc3oc2nc1C | ? | 11µM | - | ? | 2.2µM | -
Cc1ccc2nc(-c3ccc(NC(=O)CSc4nc(N)cc(=O)[nH]4)cc3)sc2c1 | 2.8µM | 3.4µM | - | ? | 2.8µM | -
COc1ccc2cc(-c3cccnc3)ncc2c1 | ? | 3.8µM | - | ? | 2.2µM | -
Cc1ccc(C(=O)O/N=C/c2c(Cl)n(C)c3ccccc23)cc1 | 0 | 2.7µM | 0 | 0 | 0 | ?
CC(C)Oc1ccc(C(=O)NC2CCS(=O)(=O)C2)cc1 (configuration not stated) | 0 | 0 | 0 | 0 | 0 | 0
CN(C)c1ccc(C(=O)NNC(=O)Nc2ccccc2)cc1 | 0 | 0 | 0 | 0 | 0 | 0
CN(C)/C=C/C(=O)c1ccc(Oc2ccccc2)cc1 | 1.4µM | 4.3µM | 0 | 4.1µM | ? | 13µM
Cc1ccc(-c2cc(C(=O)NC3CCCCC3)no2)cc1 | 3.5µM | ? | - | 0 | 2.5µM | -
O=C(COC(=O)c1c(F)cccc1F)Nc1ccc2c(c1)OCO2 | 0 | 6.75µM | - | 0 | 0 | -
Cc1n[nH]c(=O)[nH]c1=O | - | - | 0 | - | - | 0
Cc1cnc(-c2nnc(N(C)C(=O)c3cccnc3)s2)cn1 | 0 | 0 | 0 | 0 | 0 | 0
C/C(=N\Nc1ccc(C)c(Cl)c1)c1cccnc1 | ? | 15.1µM | - | 0 | ? | -
SMILES | Rab9 prom act | FLuc modulator | KinaseGlo FLuc | ELG1 genotox | NPC1 promoter act | SMN2 splice enh
O=c1[nH]cnc2nc(-c3ccccc3)c(-c3ccccc3)nc12 | 0 | 0 | 0 | 0 | 0 | 0
COc1ccc(C)cc1NC(=O)CN1C(=O)CCc2cc(S(=O)(=O)N3CCOCC3)ccc21 | - | 0 | - | - | - | -
CCOC(=O)C1CCN(C(c2ccccc2)c2c(O)cc(C)n(Cc3ccco3)c2=O)CC1 (configuration not stated) | - | 0 | - | - | - | -
Cc1ccc(C(=O)NC(=S)Nc2cccnc2Cl)cc1 | 2.82µM | 12µM | - | ? | 2.51µM | -
O=C(COC(=O)c1cccnc1Cl)NCC1CCCO1 (configuration not stated) | 0 | 0 | 0 | 0 | 0 | 0
CCCS(=O)(=O)N1CCC(C(=O)NCCOC)CC1 | - | 0 | - | - | - | -
Cc1cc(O)c(C(c2cccc(F)c2)N2CCN(c3ccccc3)CC2)c(=O)n1Cc1ccco1 (configuration not stated) | - | 0 | - | - | - | -
COc1ccc(NC(=O)CCC2COc3ccccc3O2)c(OC)c1 (configuration not stated) | 0 | 0 | 0 | 0 | 0 | 0
O=C(N/N=C/c1cn(Cc2cccc(F)c2)c2ccccc12)c1cc(O)cc(O)c1 | 0 | 17µM | - | 0 | 0 | -
COC(=O)CNC(=O)c1cccc(Cl)c1 | 0 | 0 | 0 | 0 | 0 | 0
Cc1ccc(CNc2nc(C)cs2)cc1 | 1.1µM | 6µM | - | 1µM | 2µM | -
CCOC(=O)C(CC)Sc1ncnc2sc3c(c12)CCCC3 (configuration not stated) | - | ? | - | - | - | 0
Cc1cc(C)n2nc(CCc3ccccc3)nc2n1 | 0 | 0 | 0 | 0 | 0 | 0
O=C(CN1Cc2ccccc2C1=O)Nc1ccc2c(c1)OCCO2 | ? | 24µM | - | 0[9.26 µM] | 0 | -
COc1cccc(N2CCN(C(=O)CN3CCSc4ccccc43)CC2)c1 | - | 0 | - | - | - | -
COc1ccc(-n2c(=O)c3c(c4cc(OC)ccc4n3C)n(Cc3ccc(F)cc3Cl)c2=O)cc1 | - | 0 | - | - | - | -
CCOc1ccccc1N1CSC2=C(C#N)C(c3c(OC)ccc4ccccc34)CC(=O)N2C1 (configuration not stated) | 0 | 7.6µM | 0 | 0 | 0 | 0
COc1cc(SC)ccc1C(=O)Nc1nc2ccccc2[nH]1 | 0 | 0.014µM | - | 0 | 0 | -
O=C(Nc1nc(-c2ccccc2)ns1)c1ccc(Cl)cc1 | - | 0 | - | - | - | -
O=c1cc(-c2cccc(O)c2)oc2ccc(O)cc12 | - | - | 0 | - | - | 14.1µM
CC(C)(C)OC(=O)NCCCCC1=CC2=CC(=O)C(C)(OC(=O)CCc3ccccc3)C(=O)C2=CO1 (configuration not stated) | - | - | 0 | - | - | 0
CCN(CC)S(=O)(=O)c1ccc2nc(NC(=O)c3ccco3)sc2c1 | 0 | 19µM | 0 | 0 | 0 | 0
Nc1c(N=Nc2cccc(Cl)c2)c(=O)[nH]n1-c1ccccc1 | 0 | 0 | 0 | 0 | 0 | 0
c1ccc(N2CC3CCc4ccccc4C3=N2)cc1 (configuration not stated) | 3.2µM | 8.5µM | - | ? | ? | -
Cc1cc(C)c2sc(NC(=O)C3=COCCO3)nc2c1 | 0.45µM | 2.1µM | - | ? | 0.56µM | -
CCCc1ccc(-c2cc(NC(=O)CSc3n[nH]c(N)n3)n(-c3ccccc3)n2)cc1 | 0 | 4.3µM | 0 | ? | 0 | 0
COC(=O)c1cc(-c2ccc(Cl)cc2Cl)n[nH]1 | 0 | 15µM | 0 | ? | 0 | 0
CCOc1ccc2nc(NC(=O)C3CSC4(C)CCC(=O)N34)sc2c1 (configuration not stated) | 0 | 21µM | - | 0 | 0 | -
Cc1ccc(C(=O)COC(=O)c2cccs2)cc1 | 0.45µM | 0.15µM | ? | ? | 0.79µM | ?
